Source: PubChem BioAssay AID624330 (Southern Research Specialized Biocontainment Screening …, 2012)
Out of some 340,000 compounds screened, about 2,100 (0.62%) were called active.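 The calls were made as follows: active = first-screen hits whose inhibition reached a set limit at any dose in the follow-up dose series; inconclusive = inhibition above the set first-screen limit but never retested; inactive = the rest.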 A selection follows. Entries with a potency or affinity are not part of this list.

Each compound was assayed against Rac GTPase-activating protein 1 (Homo sapiens) (UniProt Q9H0H5) (assay: MgcRacGAP GTPase-activating activity inhibitors, confirmation, biochemical, ADP Hunter fluorescence, primary and confirmatory (AID 624330;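 also: fluorescence reports GDP produced by GAP-driven GTP hydrolysis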)). Settings: MgcRacGAP-stimulated Rac1 GTP hydrolysis, at 30 µM, hits give high values, GST-tagged Rac1 F28L mutant substrate.
Sequence of Rac GTPase-activating protein 1 (Homo sapiens) (Q9H0H5 whole entry, looked up): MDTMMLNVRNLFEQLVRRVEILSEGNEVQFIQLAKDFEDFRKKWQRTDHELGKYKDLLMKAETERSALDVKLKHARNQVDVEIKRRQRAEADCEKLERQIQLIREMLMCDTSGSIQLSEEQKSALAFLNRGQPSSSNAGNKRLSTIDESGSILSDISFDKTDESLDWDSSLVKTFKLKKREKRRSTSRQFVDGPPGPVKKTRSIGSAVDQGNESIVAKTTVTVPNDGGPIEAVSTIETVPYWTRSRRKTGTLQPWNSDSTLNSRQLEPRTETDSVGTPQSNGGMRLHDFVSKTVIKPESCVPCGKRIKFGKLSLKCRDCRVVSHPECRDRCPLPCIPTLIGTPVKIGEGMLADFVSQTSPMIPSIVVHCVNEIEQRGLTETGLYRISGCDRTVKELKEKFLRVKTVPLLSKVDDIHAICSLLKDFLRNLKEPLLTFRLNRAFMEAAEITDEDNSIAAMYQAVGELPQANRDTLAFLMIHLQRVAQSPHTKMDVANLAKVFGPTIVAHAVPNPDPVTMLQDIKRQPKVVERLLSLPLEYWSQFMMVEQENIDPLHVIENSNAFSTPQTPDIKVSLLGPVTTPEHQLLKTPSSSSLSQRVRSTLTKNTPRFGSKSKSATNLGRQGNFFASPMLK

inhibition, inactive:
CS(=O)(=O)c1ccc(Cl)c(NC(=O)COC(=O)CNC(=O)c2ccccc2)c1 6.09%, O=C(Cc1cccc(F)c1)Nc1ccc2c(c1)CCC2 6.98%, C=C(c1ccccc1Cl)[n+]1ccccc1 -11.7%, N#CCCN(Cc1cccnc1)C(=S)NC(=O)c1ccco1 5.92%, O=C(OCC(=O)N1CCCC1)c1c(Cl)ccc(Cl)c1Cl -3.47%, Cc1nc(C(=O)N(C)C)nn1-c1cc(Cl)ccc1Cl 9.33%, Cc1ccc(-n2c(C(C)C)nc3oc4ccccc4c(=O)c3c2=O)cc1 0.93%, Oc1ccc(Br)cc1C=Nc1ccc(Cl)cc1 8.07%, Oc1ccc(Br)cc1/C=N/N1CCCCC1 6.18%, Cc1cc(C)cc(NC(=O)c2cccc(NC(=O)c3ccco3)c2)c1 -0.13%, O=C(Nc1cccc(NC(=O)c2ccco2)c1)c1cccc(Br)c1 7.43%, COc1ccccc1NC(=O)c1oc2ccccc2c1NC(=O)C1CC1 1.66%, CCn1c(=O)c(C(=O)CN(C)Cc2ccc(F)cc2)c(N)n(Cc2ccccc2)c1=O 5.49%, CCOc1ccc(CN(C)CC(=O)c2c(N)n(Cc3ccccc3)c(=O)n(CC)c2=O)cc1OC 5.23%, Cc1cccc(NC(=O)c2nc[nH]c2C(=O)N[C@@H](CC(C)C)C(=O)OCc2ccccc2)c1 5.96%, Cc1cc(C)cc(NC(=S)N2CCC(C(=O)c3ccc(F)cc3)CC2)c1 -15.2%, CC(C)CN(C(=O)c1cc2ccccc2o1)c1c(N)n(CC(C)C)c(=O)[nH]c1=O 7.89%, Cc1nn(-c2ccccc2)c(C)c1NC(=O)COC(=O)CCOc1ccccc1 2.57%, CC(=O)Nc1ccc(N/C=C2/CCCC2=O)cc1 14.8%, Cc1ccc(N/C=C2\CCCCC2=O)c(C)c1 5.15%, c1ccc(Nc2ccccc2)cc1 3.58%, CCC(CC)C(=O)Nc1ccc(Nc2ccccc2)cc1 28%, COCC(=O)Nc1ccc(Nc2ccccc2)cc1 15.4%, CCCCC(CC)C(=O)Nc1ccc(Nc2ccccc2)cc1 (centres undefined) 22.3%, O=C(O)CCC(NS(=O)(=O)c1ccc(N2CCCC2=O)cc1)C(=O)O (centres undefined) -1.24%, CCOc1ccc(S(=O)(=O)N2CCN(C(=O)c3cc(-c4ccccc4)nn3-c3ccccc3)CC2)cc1 6.52%, CNC(=O)C(=O)Nc1ccc2c(c1)N(S(=O)(=O)c1cccs1)CCC2 4.61%, CN(CCCC1CCCC1)C(=O)c1cc(COc2c(F)cccc2F)on1 7.43%, C[n+]1ccccc1/C=C/c1ccc(F)c(F)c1 9.42%, CCOc1cc(/C=C/c2cccc[n+]2C)ccc1OCC(=O)Nc1ccc(C)cc1 7.44%, Cc1ccc(CS(=O)Cc2ccc(C(=O)N3CCN(c4ccccn4)CC3)o2)cc1 (centres undefined) 9.12%, COc1ccc2cc[nH]c2c1 6.12%, COc1cc2[nH]ccc(=O)c2cc1OC 1.14%, Nc1n[nH]c(N)c1N=Nc1ccc(F)cc1 12.4%, Nc1[nH][nH]c(=O)c1N=Nc1ccc2c(c1)OCO2 19.5%, Cc1ccccc1-n1c(SCC(=O)c2c(N)n(C3CC3)c(=O)[nH]c2=O)nnc1N1CCOCC1 4.29%, CCCC(C1=C(O)CC(C)(C)CC1=O)C1C(=O)CC(C)(C)CC1=O (centres undefined) 8.39%, CC1(C)CC(=O)C(C(C2=C(O)CC(C)(C)CC2=O)c2ccc(Cl)c([N+](=O)[O-])c2)C(=O)C1 (centres undefined) -0.37%, CC1(C)CC(=O)C(C(C2=C(O)CC(C)(C)CC2=O)c2cccnc2)C(=O)C1 (centres undefined) 12%, CC1(C)CC(=O)C(C(C2=C(O)CC(C)(C)CC2=O)c2ccco2)C(=O)C1 (centres undefined) 29%, CC1(C)CC(=O)C(C(C2=C(O)CC(C)(C)CC2=O)c2cccc(O)c2)C(=O)C1 (centres undefined) 7.97%, CC1(C)CC(=O)C(C(C2=C(O)CC(C)(C)CC2=O)c2ccc([N+](=O)[O-])cc2)C(=O)C1 (centres undefined) 10.9%, COc1cccc(C(C2=C(O)CC(C)(C)CC2=O)C2C(=O)CC(C)(C)CC2=O)c1 (centres undefined) -5.78%, CC1(C)CC(=O)C(Br)=C(O)C1 -4.56%, CC[C@@]1(C(=O)OC)N[C@H](CN(C)C(=O)COC)[C@@H]2C(=O)N(C)C(=O)[C@@H]21 6.93%, CC1CC(C)CN(CCCCOc2ccc([N+](=O)[O-])cc2)C1 (centres undefined) 19.1%, CCOC(=O)C1=C(C)NC(=O)NC1/C=C\c1ccccc1 (centres undefined) 15.6%, CCOc1ccc(CCNC(=O)C2=C(C)C(=O)OC23CCC(C)CC3)cc1 (centres undefined) 8.86%, CN1CCN(c2ccc(NC(=S)NC(=O)c3cccc4c(Cl)cccc34)cc2)CC1 9.96%, CCCCNS(=O)(=O)c1cc2c3c(c1)CCN3C(=O)CC2 10.4%, COc1ccc(S(=O)(=O)NCc2cn3c(C)csc3n2)cc1F 7.58%, CN(Cc1nc2ccccc2c(=O)[nH]1)C(=O)COc1ccccc1Cc1ccccc1 4.16%, CNc1ccc(/C=C2\COc3ccccc3C2=O)cc1[N+](=O)[O-] 9.69%, O=C1C(=Cc2ccccc2[N+](=O)[O-])Cc2ccccc21 5.54%, Cc1cc2oc(=O)c(CC(=O)NCCCO)c(C)c2c2occ(C(C)(C)C)c12 4.92%, CCOc1cc(/C=N/NC(=O)c2cccnc2)ccc1OCC(N)=O 3.29%, O=C(OCc1nnc(-c2ccccc2)o1)c1cn(-c2ccccc2)nc1-c1ccccc1 4.52%, O=C1CC(c2cccs2)c2ccc3ccccc3c2N1 (centres undefined) 6.36%, OC1CCN(Cc2cccc3ccccc23)CC1 14.2%, COc1ccc(-c2nnn(CC(=O)NCCc3c[nH]c4ccccc34)n2)cc1OC 7.85%, COc1cc(/C=C2/C(=O)NN(c3ccc(F)cc3)C2=O)cc(Cl)c1O 20.4%, COc1cc(/C=C2/C(=O)NN(c3ccccc3)C2=O)cc(Br)c1O 23.7%, COc1cccc(C2=CC(=O)C[C@H](c3ccc4c(c3)OCO4)C2)c1OC 6.37%, O=c1c2ccccc2cnn1-c1ccc(Cl)cc1 1.97%, O=c1c2ccccc2ncn1-c1cccc(Cl)c1 5.62%, O=c1c2ccccc2sn1-c1ccc(S(=O)(=O)N2CCCCC2)cc1 10.2%, O=c1c2ccccc2sc2ccc(Cl)cc12 5.89%, Cc1nn(-c2ccc(Cl)cc2Cl)c(=O)c2ccccc12 -1.03%, Cc1cc(=O)cc(C)n1-c1ccc(Cl)cc1 5%, O=c1c2cc([N+](=O)[O-])ccc2sn1-c1ccccc1 17.4%, CC1=CC(C)(C)N(C)C(=O)N1c1ccc(Cl)cc1 6.14%, O=c1c2cnn(-c3ccccc3)c2ncn1Cc1ccccc1F 7.32%, CC(=O)c1ccc(-c2nnc(CCC(=O)N3CCCC(C(=O)CC(C)C)C3)o2)s1 (centres undefined) 9.2%, CCn1c(SCC(=O)NCCOC)nc2sc3c(c2c1=O)CCCC3 6.34%, CC1CCCCC1NC(=O)CCn1c(=O)sc2ccccc21 (centres undefined) 12.2%, CN(CC(=O)Nc1ccc(N2CCOCC2)cc1)CC(=O)Nc1ccccc1C#N 6.72%, O=c1oc2cc(Br)ccc2n1Cc1ccccc1 13.7%, CCc1nnc(NC(=O)c2cccc(S(=O)(=O)N3CCCCC3)c2)s1 10.2%, COC(=O)Cc1c(O)ccn(CCc2ccc(OC)c(OC)c2)c1=O 5.94%, Cc1ccc(S(=O)(=O)N2C[C@@H](C)[C@]3(C2)[C@H](O)[C@H](OC(=O)NC2CCCC2)C[C@H]2C(=O)N(c4ccccc4)C(=O)[C@H]23)cc1 15.8%, CSc1nc2c(C)c(C)c(C)c(C)c2[nH]1 2.42%, CCOC(=O)N1CCN(C(=O)CC(C(=O)N2CCc3ccccc32)n2ccnc2)CC1 (centres undefined) 4.9%, O=C(COc1ccc2c3c(c(=O)oc2c1)CCCC3)NCCN1CCOCC1 1.04%, COC(=O)C1=C(O)/C(=C\c2sccc2C)N=C1C 10.9%, CCOC(=O)C1=C(O)/C(=C\c2cccc(OC)c2)N=C1C 7.59%, CCOC(=O)C1=C(O)/C(=C\c2ccc(OC)c(OC)c2)N=C1C -1.28%, COC(=O)C1=C(O)/C(=C/c2cccc(OC)c2O)N=C1C 28.1%, COC(=O)C1=C(O)/C(=C/c2ccc(OCC(=O)Nc3ccc(OC)cc3)cc2)N=C1C 6.48%, CCOC(=O)C1=C(O)/C(=C/c2cc(OC)c(OC)c(OC)c2)N=C1C 2.56%, CN1CCN(NC(=O)c2cc([N+](=O)[O-])cc([N+](=O)[O-])c2)CC1 -0.16%, CCC(C)NC(=O)CN(c1cc(C)cc(C)c1)S(=O)(=O)c1c(C)[nH]c(=O)[nH]c1=O (centres undefined) 9.01%, CCCC(=O)Nc1ccc2c(c1)nc(CCNC(=O)c1ccccc1)n2C 1.08%, Cc1nonc1CN(C)C(=O)c1cc(COc2ccc(F)cc2Cl)on1 1.26%, Cn1c(=O)c2c(nc(N3CCNCC3)n2Cc2cccc3ccccc23)n(C)c1=O 6.58%
